These results are taken from PubChem BioAssay AID743366 (National Center for Advancing Translational Sciences (NCATS), 2014).

The structures appear in SMILES notation.

The test in a line: qHTS profiling of inhibitors of Plasmodium falciparum (HB3) proliferation (acoustic dispense). As to conditions: P. falciparum HB3 in erythrocytes, SYBR Green, 72 h; at 49.8 µM (top of the series) unless noted.
For `C[C@H]1Cc2c([nH]c3cc(Cl)c(F)cc23)[C@@]2(N1)C(=O)Nc1ccc(Cl)cc12`, the activity (normalised, proliferation) was -0.548%.

Consider `CCCCCCOC(=O)C1(O)CC2OC1(C)n1c3ccccc3c3c4c(c5c6ccccc6n2c5c31)C(=O)NC4` (centres undefined), for which the activity (normalised, proliferation) is 100% [at 1.88 µM].

On to `COCCn1c2c([n+](Cc3cnccn3)c1C)C(=O)c1ccccc1C2=O`, for which the activity (normalised, proliferation) is -1.3%.

As to `O=C1NC(=O)C(=Cc2ccc3nccc(-c4ccncc4)c3c2)S1`, the activity (normalised, proliferation) was 0.554%.

Regarding `Cn1c(=O)c(-c2c(Cl)cccc2Cl)cc2cnc(Nc3cccc(C(=O)O)c3)nc21`, the activity (normalised, proliferation) was found to be 16.3%.

For `CN[C@@H]1C[C@H]2O[C@@](C)([C@H]1OC)n1c3ccccc3c3c4c(c5c6ccccc6n2c5c31)C(=O)N[C@H]4O`, the activity (normalised, proliferation) is -0.206%.

`CCOC(=O)[C@H](CCc1ccccc1)N[C@H]1CS[C@H](c2cccs2)CN(CC(=O)O)C1=O`: the activity (normalised, proliferation) stood at 67.9%.

On to `CC(=O)Nc1nc(C)c(-c2ccc(Cl)c(S(=O)(=O)NCCO)c2)s1`, for which the activity (normalised, proliferation) is -1.46%.

For the molecule `CCS(=O)(=O)Nc1ccc2[nH]c(O)c(C(=Nc3ccc(CN4CCCCC4)cc3)c3ccccc3)c2c1`, the activity (normalised, proliferation) was -1.43%.

As for `CN(C)c1ccc(C(=C2C=CC(=[N+](C)C)C=C2)c2ccc(N(C)C)cc2)cc1`, the activity (normalised, proliferation) stood at 108%.

As for `CC[C@@]1([C@@H]2O[C@@H]([C@H]3O[C@@](O)(CO)[C@H](C)C[C@H]3C)C[C@H]2C)CC[C@H]([C@]2(C)CC[C@]3(C[C@H](O)[C@@H](C)[C@@H]([C@@H](C)[C@@H](OC)[C@H](C)C(=O)O)O3)O2)O1`, the activity (normalised, proliferation) turned out to be 1.41% [at 23.2 µM].

As to `CCC(=O)N1CCN(c2ccc(-n3c(=O)ccc4cnc5ccc(-c6cnc7ccccc7c6)cc5c43)cc2C(F)(F)F)CC1`, the activity (normalised, proliferation) was 0.244%.

For the molecule `CSc1cccc(Nc2ncc3cc(-c4c(Cl)cccc4Cl)c(=O)n(C)c3n2)c1`, the activity (normalised, proliferation) came out at 3%.

`CN(C(=O)OC(C)(C)C)[C@@H](Cc1ccc(O[S+](=O)([O-])c2cccc3cnccc23)cc1)C(=O)N1CCN(C(=O)OCc2ccccc2)CC1`: the activity (normalised, proliferation) stood at 2.29%.

With `CCN[C@H]1C[C@H](C)S(=O)(=O)c2sc(S(N)(=O)=O)cc21`, the activity (normalised, proliferation) came out at 37.3%.

In the case of `COC(=O)[C@]12CCC(C)(C)C[C@@H]1[C@@H]1C(=O)C=C3[C@@]4(C)C=C(C#N)C(=O)C(C)(C)[C@@H]4CC[C@@]3(C)[C@]1(C)CC2`, the activity (normalised, proliferation) came out at 41.4%.

For `CS(=O)(=O)CCNCc1ccc(-c2ccc3ncnc(Nc4ccc(OCc5cccc(F)c5)c(Cl)c4)c3c2)o1`, the activity (normalised, proliferation) stood at 7.39%.

`CCN(CC)Cc1cc(Nc2ccnc3cc(Cl)ccc23)ccc1O`: the activity (normalised, proliferation) was -0.453% [at 23.2 µM].

With `COc1ncc(-c2ccc3nccc(-c4ccnnc4)c3c2)cc1NS(=O)(=O)c1ccc(F)cc1F`, the activity (normalised, proliferation) is -1.51%.

For the molecule `CC(C)N=C(N)N=C(N)Nc1ccc(Cl)cc1`, the activity (normalised, proliferation) is -0.113%.

`COc1cc(NCc2ccc3nc(N)nc(N)c3c2C)cc(OC)c1OC`: the activity (normalised, proliferation) is -2.34%.

On to `O=C1c2ccccc2-[n+]2ccc3c([nH]c4ccccc43)c21`, for which the activity (normalised, proliferation) was 4.27%.

As to `O=C1c2c(O)ccc(O)c2C(=O)c2c(NCCNCCO)ccc(NCCNCCO)c21`, the activity (normalised, proliferation) was -5.84%.

On to `CCCCN(CCCC)CCC(O)c1cc2c(Cl)cc(Cl)cc2c2cc(C(F)(F)F)ccc12` (centres undefined), for which the activity (normalised, proliferation) is -0.0223% [at 23.2 µM].

In the case of `CCc1nc(N)nc(N)c1-c1ccc(Cl)cc1`, the activity (normalised, proliferation) is 0.0675%.

As to `COc1cc2nc(N3CCCN(C)CC3)nc(NC3CCN(Cc4ccccc4)CC3)c2cc1OC`, the activity (normalised, proliferation) is -1.22%.

Regarding `C[C@H]1[C@@H](OC(=O)CCC(=O)O)O[C@@H]2O[C@@]3(C)CC[C@@H]4[C@H](C)CC[C@@H]1[C@@]24OO3`, the activity (normalised, proliferation) is -0.479%.

Regarding `COc1ccc2nc3cc(Cl)ccc3c(Nc3cc(CN4CCCC4)c(O)c(CN4CCCC4)c3)c2n1`, the activity (normalised, proliferation) is -3.23%.

As to `CS[C@H]1SC[C@@H]2C(=O)N(C)[C@H](C(C)C)C(=O)OC[C@H](NC(=O)c3cnc4ccccc4n3)C(=O)N[C@H](C)C(=O)N(C)[C@@H]1C(=O)N(C)[C@H](C(C)C)C(=O)OC[C@H](NC(=O)c1cnc3ccccc3n1)C(=O)N[C@H](C)C(=O)N2C`, the activity (normalised, proliferation) worked out at 1.22%.

For `CC[C@H]1CN2CCc3cc(OC)c(OC)cc3[C@H]2C[C@@H]1C[C@@H]1NCCc2cc(OC)c(OC)cc21`, the activity (normalised, proliferation) is -0.337%.

For the molecule `CC(C)[C@H](C(=O)Nc1ccc(C(=O)NO)cc1)c1ccccc1`, the activity (normalised, proliferation) was -0.656%.

`CC(C)n1nc(-c2ccc3oc(N)nc3c2)c2c(N)ncnc21`: the activity (normalised, proliferation) was -0.709%.

With `C1CCC(C(CC2CCCCN2)C2CCCCC2)CC1` (centres undefined), the activity (normalised, proliferation) was -0.0393%.

With `C[C@H](Cn1cnc2c(N)ncnc21)OCP(=O)(O)O`, the activity (normalised, proliferation) is 92.2%.
